Bioassay records (PubChem BioAssay)
ARNT-TACC3 inh: disruptors of ARNT/TACC3 protein interaction, primary screen, biochemical, AlphaScreen, single concentration | AID 623870, 2012 | AlphaScreen His-ARNT PAS-B/GST-TACC3 binding, luminescence; TACC3 fragment carries E629A point mutation | inhibition, % at 9.99 µM | actives 0.66% (n = 390,000) | Transforming acidic coiled-coil-containing protein 3 (Homo sapiens), Q9Y6A5;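 active means mean inhibition of replicates at least 50% and at least half of replicates each reaching 50%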;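 further: 0% = complete ARNT plus TACC3 wells and 100% = ARNT alone without TACC3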
HSF1 activator: HSF-1 activators, primary screen, NIH3T3-HGL cells, MG132 stress, luminescence, single point; activation, % at 9 µM; AID 504408, 2011; actives 1.7% (n = 300,000); NIH3T3-HGL HSF-1 luciferase reporter, 8 h; 100% = twice DMSO control signal;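 active means mean replicate activation of at least 50% with a set share of replicates each reaching 50%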;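 further: 0% = median of the neutral control wells and 100% = twice that signal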
HSP90 refold inh: HSP90 inhibitors, primary screen, cell lysate, luminescence. Rabbit reticulocyte lysate, luciferase refolding luminescence, 3 h. Heat shock protein HSP 90 (rabbit reticulocyte lysate; luciferase refolding). AID 1789, 2009. actives 0.91% (n = 290,000). inhibition, % at 5.6 µM;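 active means inhibition above the screen-wide mean plus 3 SD, computed separately per campaign, cut at about 16% in these data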;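 further: 0% = DMSO wells and 100% = 60 µM geldanamycin wells; inhibitors lower the luminescence because luciferase stays unfolded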
HIF activator: HIF pathway transcriptional activators, primary screen, cell-based, U2OS HRE-luciferase, luminescence. U2OS HRE-luciferase reporter; normalized: DMSO 0%, desferrioxamine 100%. activation, % at 7.5 µM (by protocol). actives 0.32% (n = 300,000);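 active means mean activation of at least 10% of the iron chelator positive control signal, with at least half of replicates also reaching 10%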
HSF1 inhib: HSF1 inhibitors in luciferase reporter cells, primary screen, cell-based, NIH3T3, luminescence; NIH3T3-HGL HSE-luciferase, MG132-induced, luminescence 8 h; hits give low values; activity change, negative = inhibition, % at 7.5 µM (by protocol); actives 0.77% (n = 300,000);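 active means more than half of replicate wells show activity change below -50%, luminescence cut by over half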;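 further: luciferase reports HSF-1 transcriptional activity via heat shock element; 0% = median of DMSO wells and -100% = zero luminescence signal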
HSP90 confirm: HSP90 inhibitors, confirmation, cell lysate, luminescence | shares compounds with HSP90 refold inh | actives 64% (n = 2,300) | rabbit reticulocyte lysate, luciferase refolding luminescence, 3 h | inhibition, % at 5.9 µM; in the data active means inhibition above about 18%;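 further: 0% = vehicle wells and 100% = reference inhibitor wells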
luciferase ctr: firefly luciferase inhibitors, HSP90 counter-screen, confirmation, artefact control for HSP90 inhibitor project, biochemical, luminescence, triplicate; purified native firefly luciferase; actives 48% (n = 2,300); AID 1847, 2009; inhibition, % at 5.9 µM; shares compounds with HSP90 refold inh;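 active means inhibition above the mean inhibition of all tested sample wells plus 3 SD, cut at about 10% in these data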;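 further: 0% = DMSO with luciferase and 100% = wells lacking luciferase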
Target sequence (P08659 whole entry, looked up): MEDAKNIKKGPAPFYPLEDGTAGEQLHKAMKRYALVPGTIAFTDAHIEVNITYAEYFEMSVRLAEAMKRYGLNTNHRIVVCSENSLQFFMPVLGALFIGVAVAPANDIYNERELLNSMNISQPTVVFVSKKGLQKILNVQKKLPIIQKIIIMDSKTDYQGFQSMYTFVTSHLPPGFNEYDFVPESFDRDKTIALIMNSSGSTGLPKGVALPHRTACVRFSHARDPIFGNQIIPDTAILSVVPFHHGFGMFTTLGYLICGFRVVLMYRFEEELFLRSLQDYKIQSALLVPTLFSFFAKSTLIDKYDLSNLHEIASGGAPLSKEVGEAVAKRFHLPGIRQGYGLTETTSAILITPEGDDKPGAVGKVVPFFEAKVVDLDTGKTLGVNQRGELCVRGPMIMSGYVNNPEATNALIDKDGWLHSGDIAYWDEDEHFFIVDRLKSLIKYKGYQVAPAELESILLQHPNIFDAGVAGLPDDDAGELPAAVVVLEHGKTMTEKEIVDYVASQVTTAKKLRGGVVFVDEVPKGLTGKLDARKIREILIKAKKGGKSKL
* = called active by the depositor; nt = no result shown. In the library only some 3.1% were active in any assay of this set; here they are far more common.

SMILES | ARNT-TACC3 inh | HSF1 activator | HSP90 refold inh | HIF activator | HSF1 inhib | HSP90 confirm | luciferase ctr
Clc1ccc(-c2noc(/C=C/c3ccccc3)n2)cc1 | -10.3 | 39.2 | -2.6 | 2.3 | 20.7 | nt | nt
O=C(Nc1ccccc1C(F)(F)F)c1cc(-c2ccccc2O)on1 | -9.8 | 65.5* | 20.7* | 2.6 | 23.1 | 1.6 | -8.8
CC1CCN(C(C)C(=O)Nc2ccccc2-c2ccccc2)CC1 (stereo not drawn) | -9.1 | 23.3 | 1.8 | -1.4 | 2.9 | nt | nt
CC(C)c1ccc(C(O)Cc2nc3ccccc3n2C)cc1 (stereo not drawn) | 17.4 | -1.5 | 7.3 | 1.7 | -9.1 | nt | nt
C/C=C/c1ccc2c(c1)O[C@@H](CN(C)C(=O)Nc1ccc(C(F)(F)F)cc1)[C@H](C)CN([C@H](C)CO)S2(=O)=O | -7.6 | nt | nt | nt | nt | nt | nt
CCOc1ccc(/C=N/NC(=O)c2ccccc2NC(=O)c2ccc(OC)cc2)cc1 | 2.7 | 25.4 | 18.6* | 1.9 | -0.1 | 10.5 | -25.0
COc1ccccc1/C=N/NC(=O)c1ccc(NC(=O)c2cccc([N+](=O)[O-])c2)cc1 | nt | -7.4 | -2.9 | -0.1 | -4.1 | nt | nt
Cc1[nH]n(-c2ccccc2)c(=O)c1N=Nc1cccc(C(=O)O)c1 | 0.6 | -40.8 | 23.1* | -3.6 | -31.3 | 66.2* | 78.5*
C[C@@H]1CN([C@@H](C)CO)C(=O)c2cc(NS(=O)(=O)c3ccc(Cl)cc3)ccc2O[C@@H]1CN(C)C(=O)Nc1cccc2ccccc12 | 1.7 | nt | nt | nt | nt | nt | nt
CNC[C@@H]1OCCCC[C@@H](C)Oc2ccc(NS(=O)(=O)c3ccc(OC)cc3)cc2C(=O)N([C@H](C)CO)C[C@@H]1C | -8.8 | nt | nt | nt | nt | nt | nt
COc1ccc(Cl)cc1C(=O)O/N=C(\N)c1ccccn1 | 0.5 | 42.4 | 0.6 | 1.8 | 15.2 | nt | nt
CCCc1nc(SCC(=O)Nc2nc3c(s2)CCCC3)c2ccccc2n1 | -12.0 | 11.6 | 18.9* | 1.6 | 1.9 | 10.8 | -0.2
CCOc1ccc(OCc2ccc(C(=O)N3CCCCC3)o2)cc1 | -0.5 | -2.9 | 23.4* | 0.7 | 2.6 | 13.0 | -25.6
O=C(C[C@@H]1C=C[C@H](NC(=O)Cc2cccnc2)[C@@H](CO)O1)Nc1ccccc1 | 1.6 | nt | nt | nt | nt | nt | nt
C[C@@H]1CN([C@@H](C)CO)C(=O)c2cc(NC(=O)c3ccccc3)ccc2O[C@@H](C)CCCCO[C@@H]1CN(C)S(=O)(=O)c1cccs1 | -2.2 | nt | nt | nt | nt | nt | nt
CO[C@@H]1CN(C)C(=O)c2cc(NC(=O)C3CC3)ccc2OC[C@@H](C)N(C(=O)c2ccccc2F)C[C@H]1C | 4.6 | nt | nt | nt | nt | nt | nt
CCNC(=S)NNC(=O)c1cc(-c2ccc(OCC)cc2)nc2ccccc12 | 2.2 | -55.0 | 50.0* | -2.3 | -40.6 | 73.6* | 25.3*
Cc1ccc(NC(=O)Cc2ccc3c(c2)OCCO3)cc1S(=O)(=O)N1CCCCC1 | -5.0 | 0.0 | 27.1* | -0.4 | -0.9 | 5.8 | -0.1
Cc1ccc(Nc2nc(-c3sc(NC(=O)c4cccc(Cl)c4)nc3C)cs2)cc1 | nt | -15.8 | 70.3* | 2.3 | -7.7 | 46.5* | -13.6
COc1ccc(N/C=C2\CCOC2=O)cc1 | 15.7 | -2.7 | 2.3 | -0.4 | 0.0 | nt | nt
Cc1cccc(/C(N)=N/OC(=O)c2ccc3c(c2)OCO3)c1 | -3.1 | -18.1 | 4.4 | 1.2 | -8.2 | nt | nt
O=C(NNS(=O)(=O)c1ccc(F)cc1)C1CC(c2cccnc2)=NO1 (stereo not drawn) | -0.9 | 4.0 | 20.6* | -0.1 | -1.6 | 3.4 | -0.1
COc1ccccc1CNC(=O)C[C@H]1CC[C@@H]2[C@H](COC[C@@H](O)CN2C(=O)Nc2ccccc2)O1 | 4.7 | nt | nt | nt | nt | nt | nt
Cc1nnc2sc(-c3ccc(N(C)C)cc3)nn2c1=O | 1.5 | 20.4 | 19.8* | 0.9 | 15.6 | 8.3 | -9.6
O=C(C[C@@H]1C=C[C@H](NC(=O)CN2CCOCC2)[C@@H](CO)O1)NC1CCCCC1 | -22.5 | nt | nt | nt | nt | nt | nt
SMILES | ARNT-TACC3 inh | HSF1 activator | HSP90 refold inh | HIF activator | HSF1 inhib | HSP90 confirm | luciferase ctr
Cc1ccc(NC(=O)CN2C(=O)c3ccccc3S2(=O)=O)cc1C | -2.8 | -3.8 | 4.2 | 1.2 | -12.3 | nt | nt
CC(C)C#Cc1ccc([C@H]2[C@H](CO)N3CCCCN(S(=O)(=O)Cc4ccccc4)C[C@@H]23)cc1 | 16.8 | nt | nt | nt | nt | nt | nt
CCC(=O)N1C[C@H](O)COC[C@@H]2O[C@@H](CC(=O)NCC3CCCCC3)CC[C@H]21 | -4.0 | nt | nt | nt | nt | nt | nt
COc1ccc(-c2ccc3c(c2)[C@H]2[C@H](CCN2S(=O)(=O)c2ccccc2C)[C@H](CO)N3C)cc1 | 1.6 | nt | nt | nt | nt | nt | nt
COc1ccc(-c2c(C)nc3c(-c4ccc(F)cc4)cnn3c2N)cc1 | 6.0 | -32.3 | 17.4* | 3.8 | -30.4 | 16.5* | 11.3*
Cc1ccc(NC(=O)CN2C(=O)S/C(=C\c3ccc(-c4cccc(C(=O)O)c4C)o3)C2=O)cc1 | nt | 3.1 | 25.6* | 0.0 | -0.1 | 24.1* | -5.8
COc1ccc(CCNC(=O)c2nnn(-c3ccccc3OC)c2N)cc1OC | -0.2 | -7.4 | 5.9 | 0.0 | 1.8 | nt | nt
CO[C@H]1O[C@H](CO)[C@@H](OC(=O)Nc2ccccc2)[C@H](OC(=O)Nc2ccccc2)[C@H]1OC(=O)Nc1ccccc1 | 15.9 | nt | nt | nt | nt | nt | nt
C[C@@H]1CCCCO[C@H](CN(C)Cc2ccccc2)[C@H](C)CN([C@H](C)CO)C(=O)c2cc(NC(=O)c3ccccc3)ccc2O1 | 8.5 | nt | nt | nt | nt | nt | nt
Cc1cc(/C=N/Nc2ncnc(N)c2[N+](=O)[O-])c(C)n1-c1ccccc1 | 19.5 | nt | 76.3* | nt | nt | 95.4* | 91.6*
COc1ccc(C(=O)O/N=C(\N)c2ccccn2)c(OC)c1 | 7.2 | 1.0 | 42.5* | -2.2 | -7.8 | 11.1 | 2.5
Cc1ccc2cc(CCNC(=O)c3ccc(S(=O)(=O)N4CCCCC4)cc3)c(=O)[nH]c2c1 | -1.9 | 11.5 | 34.9* | -0.1 | 3.0 | 0.4 | -4.2
CCOc1ccc(-c2cn3ccccc3n2)cc1 | 1.7 | nt | 27.4* | nt | nt | 64.1* | 47.1*
O=C(C[C@H]1C[C@H]2c3cc(NC(=O)Cc4ccncc4)ccc3O[C@H]2[C@H](CO)O1)NCc1cc(F)ccc1F | 3.3 | nt | nt | nt | nt | nt | nt
Oc1c(C=Nc2cccc3cccnc23)sc2ccccc12 | nt | -1.4 | 36.8* | -0.2 | 1.4 | 22.5* | 50.0*
